According to PubChem BioAssay AID1362 (SRMLSC, 2008):
The campaign covered roughly 190,000 compounds. About 4,000 (2.1%) were called active. Rule as the data show it: active = inhibition above about 58%; inactive = the rest, inconclusive results apart; tested in S. cerevisiae. The list comes from a sample in which actives are over-represented; it also holds similar structures and randomly drawn compounds.

Test: growth inhibition of WT strain, primary screen, mitochondrial fusion inhibitor project, WT and mutant strains, chemical genetic (AID 1362)
Conditions: mitochondrial fusion phenotypic screen, at 10 µM
[1] = WT strain, growth inhibition, stronger effect = higher value

| Compound | inhibition [1] | inhibition (mutant strain inhibition) |
| --- | --- | --- |
| C/C(=N\NC(=S)NCc1ccccc1)c1ccc(Cl)cc1 | 31.1% (inactive) | 21.1% |
| CCC1(C)Cc2c(sc3[nH]c(=S)n(Cc4ccccc4)c(=O)c23)CO1 (stereo not given) | 71% (active) | -13.6% |
| Cc1ccccc1OCC(O)CN1CCN(c2ccccn2)CC1 (stereo not given) | 5.12% (inactive) | 6.35% |
| O=C(CCCn1c(SCC(=O)c2ccc(F)cc2)nc2ccccc2c1=O)NCc1ccco1 | 7.88% (inactive) | 15.5% |
| COc1cccc(/C=N/Nc2cc(C)nc(-c3ccccc3O)n2)c1O | 51.6% (inactive) | 48.3% |
| CC1CC(=S)Nc2ccccc2N1Cc1ccccc1 (stereo not given) | 65.9% (active) | 26.3% |
| COc1ccccc1NC(=S)N1CCC(NC(=O)C23CC4CC(CC(C4)C2)C3)CC1 | -5.17% (inactive) | 19% |
| COc1ccc(-n2c(C)cc(C(=O)CSc3nnc(-c4cccs4)o3)c2C)cc1 | 4.34% (inactive) | 23% |
| O=C(NNC(=O)C1CCN(c2ncccn2)CC1)c1ccccc1 | -10.9% (inactive) | -13.4% |
| O=C(O)/C=C/c1ccc(S(=O)(=O)N2CCCCCC2)cc1 | -9.59% (inactive) | 10.2% |
| O=C(NCCN1CCOCC1)Nc1cccc(Cl)c1 | -7.63% (inactive) | -3.81% |
| Cc1ccc(C2CCN(C(=S)Nc3cccc(Cl)c3)C2)cc1 (stereo not given) | 74.3% (active) | 55% |
| O=C(N/N=C/c1ccc([N+](=O)[O-])cc1)c1c[nH]c2ccccc12 | -8.33% (inactive) | 14.7% |
| COCc1nnc(NC(=O)CS(=O)(=O)Cc2ccccc2)s1 | -3.35% (inactive) | -9.06% |
| COc1ccccc1NC(=S)N1CCN(C(c2ccccc2)c2ccccc2)CC1 | 58.8% (active) | 38.3% |
| Cc1ccccc1CN1C[C@@H]2C[C@@H](c3ccc4nsnc4c3)N3CCC[C@@]23C1=O | 7.94% (inactive) | 5.04% |
| Cc1cc(C)cc(NC(=O)CSc2ccccc2)c1 | -4.46% (inactive) | -13.2% |
| NC(=O)c1ccc(NC(=O)COC(=O)c2c3c(nc4ccccc24)/C(=C\c2ccc4c(c2)OCO4)CCC3)cc1 | 62.3% (active) | -2.13% |
| O=C(CSc1ccc(-c2ccccc2)nn1)NCC1CCCO1 (stereo not given) | -2.54% (inactive) | 0.5% |
| COc1ccc(OC)c(C(=O)CSc2nnc(-c3cccs3)o2)c1 | -7.87% (inactive) | -26.6% |
| CCN(CC)CC(=O)Nc1sc2c(c1C(=O)c1ccccc1C)CCC2 | 56.7% (inactive) | 9.28% |
| CCNC(=S)Nc1cccc(Cl)c1C | 12.8% (inactive) | 23.6% |
| CSc1ccc(/C=N/N2CCN(Cc3ccccc3Cl)CC2)cc1 | 43.5% (inactive) | 23.8% |

| Compound | inhibition [1] | inhibition (mutant strain inhibition) |
| --- | --- | --- |
| CCOc1cc(N2CCOCC2)c(OCC)cc1NC(=O)C1=NN(c2cccc(C)c2)C(=O)CC1 | -2.98% (inactive) | 16.4% |
| CCC(=O)Nc1nc2ccccc2n1Cc1ccccc1C | 32.7% (inactive) | 38.1% |
| C=CCn1c(CCc2ccc(OC(C)C)cc2)n[nH]c1=S | -7.58% (inactive) | -5.68% |
| Oc1ccc(N2CCN(C(=S)NCc3ccccc3)CC2)cc1 | -2.43% (inactive) | 0.26% |
| O=C(NCc1ccccc1)C1CCCN(c2nc3ccsc3c(=O)s2)C1 (stereo not given) | -14.1% (inactive) | 0.23% |
| CCn1c(SCC(=O)Nc2cc(C)ccc2C)nnc1-c1cnccn1 | 62.3% (active) | 14.8% |
| CCOCCCn1c(NN)nc2ccccc2c1=O | 4.28% (inactive) | 1.61% |
| Cc1ccc(NC(=O)OCc2cncs2)cc1 | -3.01% (inactive) | 3.18% |
| CCOC(=O)c1cnc(-n2nc(C)cc2C)nc1-n1nc(C)cc1C | -11.1% (inactive) | -5.08% |
| FC(F)(F)c1cc(-c2cccs2)nc(NCc2ccco2)n1 | 6.76% (inactive) | 7.71% |
| O=C(Nc1ccon1)c1sc2ccccc2c1Cl | 3.3% (inactive) | 0.77% |
| COc1cccc2sc(N(CCCN(C)C)C(=O)C(c3ccccc3)c3ccccc3)nc12 | 96.8% (active) | 88.8% |
| COc1ccc(NC(C)=O)cc1NC(=O)CN1CCN(C2c3ccccc3-c3ccccc32)CC1 | 60.1% (active) | 41.5% |
| Cc1cccc(C)c1OCC(O)CN1CCCCC1 (stereo not given) | -0.96% (inactive) | 0.39% |
| COc1ccc(CN(C)C(=S)Nc2ccc(Cl)cc2Cl)cc1 | 22.4% (inactive) | 21.9% |
| O=C(CCn1c(=S)[nH]c2ccccc2c1=O)NCCCN1CCCC1=O | -5% (inactive) | -5.53% |
| Nc1ccc(Nc2ccccc2)cc1 | 74.9% (active) | 46% |
| Cc1cccc(C)c1NC(=O)Nc1ccccc1-n1ccnc1 | 0.23% (inactive) | 6.61% |
| COc1ccccc1C(c1nnnn1CC1CCCO1)N1CCN(c2ccccc2)CC1 (stereo not given) | 24.2% (inactive) | -7.45% |
| CC(C)Oc1ccc(Cc2n[nH]c(=S)n2Cc2ccccc2)cc1Cl | 66.9% (active) | 17.8% |
| Cc1[nH]n(-c2cccc(Cl)c2)c(=O)c1/C=N/n1c(C)nc2ccccc2c1=O | -0.49% (inactive) | -9.97% |
| Cc1cc(O)c(NC(=O)c2ccc(C)c([N+](=O)[O-])c2)cc1C | -6.28% (inactive) | -4.47% |
| Cc1ccccc1CSc1nnc(-c2ccccc2)c(=O)[nH]1 | 12.9% (inactive) | -13.6% |

| Compound | inhibition [1] | inhibition (mutant strain inhibition) |
| --- | --- | --- |
| CCCCCC(=O)Nc1ccc(C(=O)N/N=C/c2ccc([N+](=O)[O-])cc2)cc1 | -17% (inactive) | 15.9% |
| Cc1ccc(-c2csc(NC(=O)c3cnccn3)n2)cc1C | -10.3% (inactive) | 14.6% |
| Cc1ccc(NC2=C(Cl)C(=O)OC2OC(=O)c2ccccc2C)cc1 (stereo not given) | 72.2% (active) | 69% |
| Cc1cc(C)c(OCCN2CC(C)OC(C)C2)c(Br)c1 (stereo not given) | 21.8% (inactive) | 42.5% |
| Cn1cccc1C(C#N)c1ccccc1C#N (stereo not given) | -2.23% (inactive) | -5.92% |
| OCC1(Cc2ccccc2)CCN(Cc2cc3ccccc3o2)CC1 | 24.3% (inactive) | 36.2% |
| Cc1ccc(C(=O)N2CCN(S(=O)(=O)N3CCOCC3)CC2)cc1 | 8.87% (inactive) | 9.09% |
| CCCCN(CC(=O)NC(C)(C)C)C(=O)C(=O)Nc1ccc2c(c1)OCCO2 | -14.6% (inactive) | 11% |
| O=C(O)C1CC=CCC1C(=O)Nc1ccccc1C(=O)N1CCN(c2ccccc2)CC1 (stereo not given) | -12.3% (inactive) | -3.47% |
| CCOc1ccccc1Oc1cn[nH]c1-c1ccc(OC)cc1O | 61.8% (active) | 25.6% |
| O=C(COc1ccc(Cl)cc1[N+](=O)[O-])N1CCCCC1 | 1.62% (inactive) | -14.6% |
| CCC(C(=O)Nc1ccc2c(c1)OCCO2)c1ccccc1 (stereo not given) | -3.34% (inactive) | -11.8% |
| CCCCCCCCn1c2c(c(=N)c3c1CCC3)CCCC2 | 80.6% (active) | 77.5% |
| Cc1ccc(N(CC(=O)Nc2cccc(N(C)S(C)(=O)=O)c2)S(C)(=O)=O)cc1 | 0.56% (inactive) | -23% |
| Cn1c(=O)c2c(nc(SCC(=O)Nc3ccccc3N3CCCCC3)n2C)n(C)c1=O | 12.6% (inactive) | -10.4% |
| c1ccc(CN2CCC(N=C3NN=C(c4ccc5c(c4)OCCO5)CS3)CC2)cc1 | 10.8% (inactive) | 33% |
| Cc1cccc(-c2ncc(CN3CCC(CO)(CCCc4ccccc4)CC3)cn2)c1 | 84.8% (active) | 70.5% |
| Clc1ccc(-c2ncc3ccccn23)c(Cl)c1 | 24.3% (inactive) | 2.24% |
| CCc1ccc2c(c1)C(c1ccc([N+](=O)[O-])cc1)=NNC(c1ccccc1)=N2 | -6.57% (inactive) | 12% |
| Cc1ccc(Cn2c(NC(=O)c3ccco3)nc3ccccc32)cc1 | 92.4% (active) | -2.81% |
| COc1ccc(CNc2c(CO)cnc3c2cnn3C)cc1 | 4.76% (inactive) | 3.68% |
| CC(C)(C)NC(=O)NC(=O)COC(=O)Cc1c(F)cccc1Cl | -15.4% (inactive) | 1.6% |
| CCc1ccc(Oc2nc([N+](=O)[O-])nn2C)cc1 | 3.07% (inactive) | 19% |

| Compound | inhibition [1] | inhibition (mutant strain inhibition) |
| --- | --- | --- |
| COc1cc(NC(=S)NCc2ccc(S(N)(=O)=O)cc2)cc(OC)c1 | -1.93% (inactive) | 4.18% |
| COc1cccc(NC(=S)NCc2ccccn2)c1 | -0.62% (inactive) | 6.49% |
| CCCCCC(O)c1cccc(OCc2ccc3ccccc3n2)c1 (stereo not given) | 77.5% (active) | 12.2% |
| COc1ccc(Cl)cc1NC(=O)CN(C)Cc1ccc(OC)c(OC)c1 | 13.3% (inactive) | 10.6% |
| S=c1nc(C23CC4CC(CC(C4)C2)C3)nc2sccn12 | 23.5% (inactive) | 16.9% |
| COc1ccc(C(=O)CN(C(=O)c2ccc(Cl)cc2)N2C(=O)c3ccccc3C2=O)cc1 | 6.73% (inactive) | 27.8% |
| CCC1(C)Cc2c(sc3nnn(CC(=O)Nc4ccc(Cl)cc4)c(=O)c23)CO1 (stereo not given) | 6.37% (inactive) | 8.2% |
| CCN1CCN(C(C(=O)NC2CCCC2)c2cc3c(cc2[N+](=O)[O-])OCO3)CC1 (stereo not given) | 2.26% (inactive) | -2.37% |
| Cc1ccc(S(=O)(=O)N(C)C)cc1NC(=O)COC(=O)C1COc2ccccc2O1 (stereo not given) | -0.23% (inactive) | -14.6% |
| NS(=O)(=O)c1ccc(CCNC(=S)Nc2ccc(S(N)(=O)=O)cc2)cc1 | -5.98% (inactive) | -14.5% |
| Cc1ccc2nsnc2c1S(=O)(=O)N1CCCC1C(=O)O (stereo not given) | 2.57% (inactive) | -0.55% |
| CCC1(C)Cc2c(sc3nc(SC)nc(N)c23)CO1 (stereo not given) | -20.9% (inactive) | -10.7% |
| CC(=O)N(CCCN(C)C)c1nc2ccc(C)cc2s1 | -12.7% (inactive) | -0.04% |
| Cc1ccc(NC(=S)N(Cc2ccco2)C(C)c2cccs2)cc1 (stereo not given) | 75.8% (active) | 51.5% |
| COC(=O)c1ccc(C2C3=C(Nc4nnnn42)c2ccccc2OC3)cc1 (stereo not given) | 98.5% (active) | -8.54% |
| COC(=O)C1=C(C(=O)c2ccc(C)cc2)C(c2ccccc2)n2nnnc2N1 (stereo not given) | 11.5% (inactive) | 4.37% |
| CCCCn1c(=S)[nH]c2ccccc2c1=O | 4.59% (inactive) | 8.61% |
| CC(=O)NC(Cc1ccccc1)C(=O)NC1CCN(c2ncccc2[N+](=O)[O-])CC1 (stereo not given) | 6.05% (inactive) | 4.93% |
| Cc1cccc(C)c1NC(=S)N(Cc1cccnc1)Cc1ccccc1Cl | -4.3% (inactive) | -19.8% |
| CC(C)C1Nc2c(C(=O)O)cccc2C(Nc2ccccc2C(=O)O)C1(C)C (stereo not given) | -8.7% (inactive) | -3.34% |
| Cc1cc(Nc2ccccc2)n(C(=O)c2ccc(N)cc2)n1 | -10.2% (inactive) | 32.9% |
